Tests used:
Assay in all cases: PBM binding z-score (relative to random genomic background probes); higher = stronger binding; sequences stand for … in GC…GCGATTGACAGCGTAGAATGAAGG
[1] = test system: RARb homodimer (NR concentration 270 nM)
How it was run: (§1)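 Binding z-scores take random background probes as their reference. They come from custom Agilent 4×180K protein-binding microarrays incubated 1 h with ligand-free nuclear receptor dimers, with antibodies against each partner (one per run) detecting binding. Scanned fluorescence was regression-normalized.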

[2] = test system: RARg:RXRa (NR concentration 270 nM, RXRa partner concentration 90 nM)
How it was run: as §1

[3] = test system: RARg homodimer (NR concentration 270 nM)
How it was run: as §1

[4] = test system: RXRa DBDmut IVT, anti-RXR (DBD mutation: RXRa K156A/R161A, NR concentration 90 nM)
How it was run: as §1

[5] = test system: RXRa homodimer (NR concentration 180 nM)
How it was run: as §1

[6] = test system: THRa:RXRa (NR concentration 90 nM, RXRa partner concentration 90 nM)
How it was run: as §1

[7] = test system: THRa homodimer (NR concentration 90 nM)
How it was run: as §1

[8] = test system: VDR homodimer (NR concentration 270 nM)
How it was run: as §1

Sequence | PBM binding z-score [1] | PBM binding z-score [2] | PBM binding z-score [3] | PBM binding z-score [4] | PBM binding z-score [5] | PBM binding z-score [6] | PBM binding z-score [7] | PBM binding z-score [8]
GTACCAGGGTGAATAGGTCGTTGATGAGTAGGCG | 1.54 | 2.21 | 0.988 | -0.386 | 2 | 1.21 | 0.463 | 0.626
TCTATTAGTTGATTAGGGGAACCGAAACAGCGGA | 0.155 | 0.431 | 0.32 | 1.67 | 0.729 | 0.257 | 0.319 | 0.458
ACAATGAGGTTAAGATCAGGGAAACAGAATACAT | 0.906 | 2.33 | 1.7 | 1.33 | 2.53 | 2.51 | 0.954 | 0.941
TCTTGTAGTTCAACAGGAGGTTAAGAAAGATCGA | 2.2 | 4.32 | 2.05 | 2.02 | 2.16 | 2.17 | -0.466 | 1.11
TCTCGGAGGACACTAAGGTCAGAGCTTTCCAGAG | 3.82 | 3.4 | 3.84 | 1.33 | 2.26 | 3.71 | 3.11 | 2.73
CTCGTAAGGTCGGTTGAGGTGAGTATACGGATAA | 1.99 | 1.89 | 2.09 | 1.26 | 1.44 | 5.11 | 2.39 | 0.937
CCTAGTTGGTCAGGCGGTCACACACCGGATATGA | 2.12 | 1.41 | 1.67 | -0.336 | 0.344 | 0.232 | 0.129 | 0.3
TCAGACAGATGAAGGTAACTCAGGTACGCAGTCG | -0.403 | 0.326 | 0.197 | 1.34 | 0.965 | 1.03 | -0.261 | 0.0374
GTAACGAGGGCATTCGAGTTGATAGCATGGCGAT | 0.944 | 1.34 | 1.45 | 2.91 | 0.914 | 3.18 | -0.244 | 3.97
CTACCAAGCTGAACAAGGTCGTTGATTACTATTC | 1.13 | 0.311 | 0.109 | 1.3 | 0.787 | 1.86 | 1.46 | 2.1
TCTGCTAGGTAAGTTGGTCAGCTAACGAGCTGCC | -0.545 | -0.54 | -0.71 | 0.107 | -0.613 | -0.549 | -0.918 | -0.989
CGTCCAAGGTGAGCAGGTCAGTGAAAGCGACGTG | 2.7 | 2.24 | 2.37 | -0.254 | 1.09 | 2 | 0.649 | -0.353
ATCGAAAGCTCGAAGGTGAGTATACCCACCCGAA | -0.378 | -0.032 | 0.202 | -1.19 | 0.158 | -0.167 | -1.04 | -0.249
AATACACGGTCATCGTAGGCCAGAGTACGCACAG | 2.36 | 2.06 | 2.76 | 0.479 | 1.07 | 2.15 | -0.0649 | 0.733
GCGATTGGGGCATCAGCAGGTTACCATAACTTAA | 0.917 | 0.779 | 0.543 | 0.393 | 0.323 | 1.03 | 0.429 | -0.374
CCAACTAGGTCAAGGACAGTGAATCTCCGCACGC | 3.18 | 3.66 | 4.42 | 1.8 | 2.41 | 3.16 | 2.22 | 0.694
GCTGCTAGGTCAGGTTGGTCATCTAACGGGTACG | 2.84 | 2.81 | 3.9 | 0.588 | 1.18 | 1.94 | 0.942 | 0.689
GCAGACAGGTGAAACGCAGGTGACTCAGGGTGGC | 0.561 | 1.85 | 0.482 | -0.723 | 0.927 | 1.56 | -0.166 | -0.391
TGTCAAAGTTCAAAGGTATCGTAAGTATCCACAC | 3.71 | 5.75 | 6.26 | 4.47 | 6.28 | 2.56 | -0.19 | 4.53
CCTCGGAGGACGGAAGGTCAGAGCTGTCCGCTTT | 2.97 | 2.49 | 2.14 | -0.0504 | 1.69 | 1.94 | -0.304 | -0.0606
ACAGACAGGTGAGTGGAGGTAACTCAGCTGGACG | 0.51 | 0.417 | 0.421 | -0.468 | 0.451 | 2.29 | -0.0738 | -0.0506
CTCGAAAGGTCGTGCTGAGGTGAGTATACCAAAC | 3.29 | 5.56 | 4.04 | 1.92 | 4.81 | 4.6 | 1.38 | 1.06
ACTATTAGTTGAGACGAGGGCTACCGATAGGTTG | -0.26 | 0.564 | 0.518 | 0.406 | 0.235 | 0.224 | -0.838 | -0.209
AGTCAAAGTTCAGGACGAGGTAACGTACAGCACG | 3.47 | 4.77 | 4.74 | 2.99 | 2.92 | 3.9 | 1.82 | 2.1
GATACAGGGTCAAGGCCAGATTACGCGTATTGAT | 3.73 | 5.64 | 5.39 | 2.72 | 6.08 | 3.68 | 1.61 | 2.09
TCGAGTAGGTTAGGGGCATTCTGAATGGCGTCGA | 0.656 | 0.0827 | 0.00279 | 0.628 | 0.386 | 0.627 | -0.0336 | 0.572
TAGCCTAGGTCATTCAGGGGCCAGTATAGAAAGC | 3.29 | 6.13 | 4.44 | 1.6 | 2.84 | 3.45 | 0.509 | 1.32
TAGCCTAGGTCATGGGCCCGTATACCACGCGAAC | 2.95 | 4.3 | 4.56 | -0.133 | 3.53 | 3.13 | 1.76 | 0.701

Source: the supplement of paper PMC6555819
